Shown are actives, neighbours in structure and some others; about 3.6% of the full set was active somewhere.
MmCpn inh = inhibitors of Methanococcus maripaludis chaperonin TRiC (MmCpn). Potency, µM (top dose mostly 76.9 µM), most hits filed as inhibitors. purified Mm-Cpn ATPase, ADP Transcreener TR-FRET. hit rate 0.031% among 330,000; note: nearly all actives have a fitted effect of over 80% in size
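ATPase read-out: TR-FRET ADP immunoassay (anti-ADP Eu cryptate vs ADP-d2), ex 320 nm, em 590/665 nm; signal drops as ADP forms. Enzyme 25 nM, ATP 10 uM, 30 min at 37°C after 10 min compound preincubation.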
Abeta yeast res = A-beta toxicity reversal in yeast | AID 1347071 | hit rate 0.063% among 410,000 | yeast expressing A-beta42, growth rescue, OD600, 48 h; response scale: 0% DMSO, 100% iron-clioquinol control | Potency, µM (top dose mostly 46.1 µM), actives largely listed as activators; note: nearly all actives have a fitted effect of over 55% in size
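Yeast A-beta toxicity model in growth medium with pinned compounds, 48 h at 30 C; growth read as absorbance at 600 nm. Normalized to FeCl3/clioquinol equimolar mix (positive) and DMSO (negative).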
aSyn yeast inh = rescues yeast growth from alpha-synuclein toxicity; hit rate 0.14% among 370,000; Yeast expressing alpha-synuclein, growth rescue, BacTiter-Glo, 24 h; Potency, µM (doses to about 46.1 µM), usual class: activators; AID 652106; note: nearly all actives have a fitted effect of over 65% in size
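Screening used galactose-induced yeast with toxic alpha-synuclein levels, exposed to compound for 24 hr at 30 deg C. Cell growth, read with BacTiter-Glo luminescence, gave the measured signal.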
FUS suppressor = rescues growth of FUS-expressing yeast; hit rate 0.24% among 390,000; Potency, µM (highest dose often 76.6 µM), hits mostly activators; S. cerevisiae FUS-expressing, growth rescue, OD600, 24 h; AID 1347120; note: nearly all actives have a fitted effect of over 55% in size
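Read-out: OD at 600 nm after 24hr at 30C, reporting rescue of FUS-induced yeast toxicity. Cells at OD 0.005 in galactose (2%) minimal medium; compounds tested in a dilution series; CP55940 titration from 92uM final as control.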
ClpP mod = qHTS Assay for Activators of ClpP. hit rate 1.9% among 340,000. ATP-dependent Clp protease proteolytic subunit (Bacillus subtilis (strain 168)), P80244. purified B. subtilis ClpP, FRET peptide cleavage, 20 min. Potency, µM (series often up to 57.5 µM); active = well fitted falling curve with a large enough effect; inconclusive = small, poorly fitted or top-dose-only effect; inactive = no such curve, though single readings can be large or run the other way; note: the source files actives as falling curves though it sought activators and does not explain the sign; nearly all actives have a fitted effect of over 65% in size
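Buffer: 100 mM Tris/HCl pH8, 100 mM KCl, 0.05% low protease BSA, 2.5% glycerol, 0.01% Tween-20. ClpP 10 microg/mL final; 20 min RT; delta FRET normalized to ADEP and DMSO controls.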
TDP-43 yeast inh = rescues yeast growth from TDP-43 toxicity; TDP-43 expressing yeast growth rescue, BacTiter-Glo, 24 h; Potency, µM (titrated, usually from 46.1 µM), usual class: activators; hit rate 1.8% among 410,000; AID 652104; note: nearly all actives have a fitted effect of over 50% in size
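Yeast cells expressing TDP-43 under galactose induction are exposed to compounds for 24 hr at 30 deg C. BacTiter-Glo luminescence measures growth, so protective compounds score as activators.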
Numbers stand for hits; i = inactive; ? = inconclusive; nt = no result shown; [ ] = another dose, or the depositor's remark. Unless noted, calls come from the whole dose curve; as a rule, active = well fitted curve in the direction sought with a large enough effect; inconclusive = small, poorly fitted or top-dose-only effect, or another doubt; inactive = no such curve, though single readings can be large; an effect the other way counts as inactive or inconclusive.

SMILES | MmCpn inh | Abeta yeast res | aSyn yeast inh | FUS suppressor | ClpP mod | TDP-43 yeast inh
COc1ccc(CCN(C)C(=O)c2cc(-c3ccc(C)cc3)nc3ccccc23)cc1OC | nt | i | i | i | i | i
CCOC(=O)C1CCCN(C(=O)CCC(=O)Nc2ccc3nc(N4CCOCC4)cc(C)c3c2)C1 (stereo not given) | i | i | i | nt | 8.9µM | i
CC(=O)N1CCN(CC(=O)O)CC1 | i | nt | nt | nt | nt | nt
Cc1cc(C(=O)NC2CCCc3ccccc32)ccc1[N+](=O)[O-] (stereo not given) | i | i | i | i | nt | ?
CCc1nc(N)c(C#N)c(-c2ccc(F)cc2)c1C | i | i | i | i | 28µM | i
COc1cc2c(-c3cc(Br)ccc3O)nc3c(c(C)nn3-c3ccccc3)c2cc1OC | nt | i | nt | i | ? | i
CCn1c(SCc2cccc(Br)c2)nnc1-c1nonc1NC(C)=O | nt | i | nt | i | i | i[9.22 µM]
COc1ccc(-c2csc(C(C)(NC(C)=O)c3ccc(OC)cc3)n2)cc1 (stereo not given) | nt | i | i | i | i | ?
CCCC(=O)OCCNC(=O)c1cc2ccccc2oc1=O | i | i | i | i | 18µM | i
O=[N+]([O-])c1cccc(S(=O)(=O)N2CCN(c3nc(-c4cccs4)nc4ccccc34)CC2)c1 | nt | nt | i | nt | i | nt
O=C(C1CCCN(c2ncnc3c2nc2n3CCCCC2)C1)N1CCN(c2ccccc2F)CC1 (stereo not given) | i | i | i | i | i | 11.2µM
C=Cc1ccc(Cn2c(C(=O)O)c(CNCc3ccc(F)cc3)c3ccc(C)cc32)cc1 | nt | i | nt | 32µM | i | i
Cc1cc(Nc2cccc(Cl)c2)nc2ccc(NC(=O)c3cccc(N(C)C)c3)cc12 | nt | i | nt | ? | i | 16µM
CC(=O)c1c(C)[nH]c(C(=O)Nc2ccccc2C)c1C | nt | nt | nt | i | nt | nt
C=CCn1cc(-c2ccccc2)cc(C#N)c1=O | i | i | i | i | ? | i
O=C(O)c1cc(N2C(=O)C3C4C=CC(C4)C3C2=O)ccc1NCc1cccnc1 (stereo not given) | i | i | i | i | 35µM | i
Cc1ccc(CNC(=O)c2sc3nc4n(c(=O)c3c2C)CCCC4)cc1 | nt | i | nt | i | i | 13µM
COc1ccc(CN(Cc2ccccc2)C(=O)CN2CCN(C)CC2)cc1COc1ccc(NC(C)=O)cc1 | nt | nt | i | nt | i | nt
Cc1cccc2[nH]c3c(N4CCN(C(=O)c5ccco5)CC4)ncnc3c12 | i | i | i | i | 31.6µM | i
C=C1C(=O)[C@]23C[C@H]1CCC2[C@]1(C)CCC[C@@](C)(C(=O)O)C1C[C@@H]3O (stereo not given in full) | nt | i | ? | i | i | ?
COc1ccc(-c2nc3ccccc3c(=O)n2O)cc1 | i | i | 31.6µM | i | i | i
O=C(CCl)N(c1ccccc1)c1ccccc1 | i | i | i | i | nt | 18µM
COC(=O)c1sc(N2C(=O)c3oc4ccccc4c(=O)c3C2c2ccc(O)cc2)nc1C (stereo not given) | nt | i | nt | i | i | i
Cc1ccc(-n2c3c(c(=O)[nH]c2=O)C(NC(=O)C(C)(C)C)(C(F)(F)F)C(=O)N3)cc1 (stereo not given) | nt | i | nt | i | i | i
CC(=O)c1cccc(NC(=O)C(C)OC(=O)c2ccc(S(C)(=O)=O)c([N+](=O)[O-])c2)c1 (stereo not given) | nt | nt | i | nt | i | nt
COC(=O)c1cccc(NC(=S)Nc2cc(Cl)ccc2OC)c1 | i | i | i | i | nt | 22µM
CC(=O)NCC(=O)OCC(=O)c1ccc2ccccc2c1 | i | i | i | i | 28µM | i
CCC(Oc1ccccc1)C(=O)Nc1nnc(S(=O)(=O)N2CCCCC2)s1 (stereo not given) | i | i | i | ? | i | i
S=C(c1cccs1)N1CCCC1 | i | i | i | i | i | i
COCCNC(=O)c1cc(-c2cccs2)on1 | i | i | i | i | i | i
